For 40 sequences, sensor-assay potency score (higher = more potent) results are on record in the OligoGym collection.
Further: reference of the scale not given here.

In one test the target is TGFB1I1. The experiment in a line: pooled miR-30 sensor sort-seq; sequence = guide strand. Particulars: shRNA.
Take ATTTGTGGAGCTCACCACCGGT: the sensor-assay potency score (higher = more potent) was -0.966.

Sequence TTAAGTTCCTGAAGCAACCGAT returned a sensor-assay potency score (higher = more potent) of -0.211.

TTTATTGCAGGAGCCACAGAGG showed a sensor-assay potency score (higher = more potent) of -1.1.

The sequence TTGTGGAGCTCACCACCGGTGG came in with a sensor-assay potency score (higher = more potent) of -1.9.

TTGTCTGTGTGCAATCCACTTT returned a sensor-assay potency score (higher = more potent) of 0.0751.

Sequence TAAGTTCCTGAAGCAACCGATC displayed a sensor-assay potency score (higher = more potent) of -1.43.

TCTTTTCTTATCTTCAGACTGG: the sensor-assay potency score (higher = more potent) is -0.149.

Take TTTTCTTATCTTCAGACTGGTC: the sensor-assay potency score (higher = more potent) is -0.967.

Turning to TTTGTGGAGCTCACCACCGGTG, the sensor-assay potency score (higher = more potent) was -1.15.

In turn, TGAGACATGATTTCATCTGTGA had a sensor-assay potency score (higher = more potent) of 0.918.

Another test has as its target THNSL1. The description is as above. As to conditions: shRNA.
With TATACTAGAAAAACATTTCTGT, the sensor-assay potency score (higher = more potent) came to 0.647.

With TTGCTCATTACCAACATCCTGT, the sensor-assay potency score (higher = more potent) came to 0.41.

Regarding ATCTAGTAGAGGTACATCCAGG, the sensor-assay potency score (higher = more potent) is -1.3.

TATCTGTGCTCTTTCTACGTAG: the sensor-assay potency score (higher = more potent) is -0.49.

The sequence TTTGTCTCCAACAAGAGAGTGG displayed a sensor-assay potency score (higher = more potent) of -0.0448.

As to TTTGAGAATATCTATTGACGGT, the sensor-assay potency score (higher = more potent) is -0.0842.

Consider TATAATTGCAACTTGGTGGGAT, for which the sensor-assay potency score (higher = more potent) was determined as 0.997.

Sequence TTCTTTAATCTTTAAAGCCTGC registered a sensor-assay potency score (higher = more potent) of -0.791.

For the sequence TATGACACAACAACCTAGTTTC, the sensor-assay potency score (higher = more potent) was -0.543.

TATCCTTTGCTTATCATTCTTA came in with a sensor-assay potency score (higher = more potent) of 0.234.

TATAGGTGGAGTTAATAGCTGC came in with a sensor-assay potency score (higher = more potent) of -0.591.

Sequence TTGAGAATATCTATTGACGGTG came in with a sensor-assay potency score (higher = more potent) of -0.169.

In a further test the target is THOC7. Described as above. As to conditions: shRNA.
Take TAATTCTCCGATCATCTCCAGC: the sensor-assay potency score (higher = more potent) is -0.503.

For TTTGCTTGAAGAATTTGCTTTT, the sensor-assay potency score (higher = more potent) was -0.209.

With TTCCTGAGCTTCTTCTACCTCT, the sensor-assay potency score (higher = more potent) is -0.111.

For TTTTCGTATTCGTTTTGCTTGA, the sensor-assay potency score (higher = more potent) was -0.919.

In the case of TTCGTATTCGTTTTGCTTGAAG, the sensor-assay potency score (higher = more potent) was -0.51.

Turning to TTTTGCTTGAAGAATTTGCTTT, the sensor-assay potency score (higher = more potent) was -0.308.

Take TATGCTACATTCTATTTCCTTG: the sensor-assay potency score (higher = more potent) is -0.777.

Sequence TTTCCGTCTCAATTCCAGCTTA displayed a sensor-assay potency score (higher = more potent) of -0.243.

Consider TAATGTGTGAAAGATGCTCTAA, for which the sensor-assay potency score (higher = more potent) is 0.0139.

As to TAAGAAGAACATGAAACTGTTT, the sensor-assay potency score (higher = more potent) was -0.283.

As to TTTAATGAAACTCTTCACTAGC, the sensor-assay potency score (higher = more potent) came to 0.0596.

Another test has as its target TIMM44. The description is as above. As to conditions: shRNA.
For TTCCGTAGCACCTCGCTCGTCC, the sensor-assay potency score (higher = more potent) stood at 1.18.

Regarding ATCACTTTTACTGACTTCGTGA, the sensor-assay potency score (higher = more potent) stood at 0.235.

ATCTTCATCTCGAAGAACCGGT: the sensor-assay potency score (higher = more potent) was -0.094.

The sequence TTTACTGACTTCGTGAAGGCTC registered a sensor-assay potency score (higher = more potent) of 0.133.

As for TTCTCTTCCGGAGTCGCTGGGG, the sensor-assay potency score (higher = more potent) is -0.531.

As for TAGCTTCATAGCACCAGTCTTT, the sensor-assay potency score (higher = more potent) is -0.701.

TTGTTTGACATTATCTAGCAAG displayed a sensor-assay potency score (higher = more potent) of -0.93.
